Structures can show the parent of a compound that is named as a salt. ± gives the standard deviation of the averaged measurements. The full ranking holds about 1,900 compounds; the median of “normalised cell viability (NPI; 0 = phenylarsine oxide control, 1 = DMSO control)” is about 1, and the lowest 2% start at about 0.039. The sample as a whole holds a higher share of the lowest values than the screen did.
System: NCI-H1944
Experiment: normalised cell viability (NPI; 0 = phenylarsine oxide control, 1 = DMSO control) (fraction of DMSO control); NCI-H1944 is a non-small cell lung cancer line; higher = more viable cells (less compound toxicity)
Details: 6 days
[1] = glucocorticoid arm: hydrocortisone 2.75 uM co-treatment, compound 1 µM
[2] = glucocorticoid arm: hydrocortisone 2.75 uM co-treatment, compound 5 µM
[3] = glucocorticoid arm: hydrocortisone 2.75 uM pre-treated 2 days and continued, compound 1 µM
[4] = glucocorticoid arm: hydrocortisone 2.75 uM pre-treated 2 days and continued, compound 5 µM
[5] = glucocorticoid arm: vehicle, compound 1 µM
[6] = glucocorticoid arm: vehicle, compound 5 µM
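Also: CTB read-out in 384-well plates, triplicate wells, NPI normalised per plate against 1 µM phenylarsine oxide (0) and 0.1% DMSO (1) controls.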

Compound	normalised cell viability [1]	normalised cell viability [2]	normalised cell viability [3]	normalised cell viability [4]	normalised cell viability [5]	normalised cell viability [6]
CCCN(CCC)C1CCc2cccc(O)c2C1 (racemic) [(±)-8-Hydroxy-DPAT hydrobromide]	1.02 ± 0.017	1.01 ± 0.01	1.01 ± 0.01	1.004 ± 0.0098	0.9967 ± 0.0058	0.9947 ± 0.0067
C=CCN1CC[C@]23c4c5ccc(O)c4O[C@H]2/C(=N/N=C2\CC[C@@]4(O)[C@H]6Cc7ccc(O)c8c7[C@@]4(CCN6CC=C)[C@H]2O8)CC[C@@]3(O)[C@H]1C5 [Naloxonazine dihydrochloride]	0.9893 ± 0.008	1.03 ± 0.02	1 ± 0.01	1.03 ± 0.064	0.9877 ± 0.0015	1.01 ± 0.01
CC[C@H]1CN2CCc3cc(OC)c(OC)cc3[C@@H]2C[C@@H]1C[C@H]1NCCc2cc(OC)c(OC)cc21 [Emetine dihydrochloride hydrate]	0.0625 ± 0.016	0.0175 ± 0.00036	0.342 ± 0.016	0.165 ± 0.0093	0.0125 ± 0.001	0.0108 ± 0.0029
CCCN(CCC)[C@@H]1CCc2c(F)ccc(O)c2C1 [R(+)-UH-301 hydrochloride]	1.013 ± 0.0058	1.017 ± 0.0058	1.03 ± 0.021	1.017 ± 0.0058	1.02	1.017 ± 0.0058
OC[C@H]1O[C@@H](n2cnc3cc(Cl)c(Cl)cc32)[C@H](O)[C@@H]1O [5,6-Dichlorobenzimidazole riboside]	1.007 ± 0.0058	0.998 ± 0.013	1.007 ± 0.0058	1.03 ± 0.01	0.988 ± 0.008	0.991 ± 0.0053
NC1CCc2cc(O)c(O)cc2C1 (configuration not stated) [6,7-ADTN hydrobromide]	1.001 ± 0.009	1.01 ± 0.011	0.992 ± 0.022	1.002 ± 0.0068	0.98433 ± 0.00058	0.9887 ± 0.0059
O=C[C@H](Cl)[C@@H](O)[C@H](O)[C@H](O)CO [2-Chloro-2-deoxy-D-glucose]	1 ± 0.013	0.9953 ± 0.0015	1.01 ± 0.012	0.994 ± 0.01	0.9807 ± 0.0011	0.9817 ± 0.0067

From the supplement of paper PMC8285479
